Structures are written as SMILES. Some of the results follow. Records with an inconclusive call do not appear. Calls of active or inactive are those of the source. Calls come from the whole dose curve; as a rule, active = well fitted inhibition curve with a large enough effect; inconclusive = small, poorly fitted or top-dose-only effect; inactive = flat fitted curve, though single readings scatter.

The test has as its target Ubiquitin carboxyl-terminal hydrolase 1 (Homo sapiens) (UniProt O94782). The test is described as follows: Inhibitors of USP1/UAF1: Hit Validation in Primary Assay. To be noted: Ub-Rhodamine cleavage, fluorescence kinetic read. From the text:
Deubiquitinating enzymes (DUBs) are a class of enzymes that can cleave isopeptide bond formed between the C-terminal carboxylate of ubiquitin and a lysine side-chain amino group on the target protein. Among them, ubiquitin specific proteases (USPs) constitute the largest DUB family. Human USPs are emerging as promising targets for pharmacological intervention because of their connection to a number of human diseases, including prostate, colon and breast cancer (1, 2), pediatric acute lymphoblastic leukemia (3), and familial cylindromatosis (4). The advantage of inhibiting USPs lies in the potential specificity of therapeutic intervention that can lead to better efficacy and reduce nonspecific side effects. […] This miniaturized assay has a fluorescent read-out and is used to screen the NIH Molecular Libraries Small Molecule Repository (MLSMR) in order to identify a small molecule that inhibits USP1. […]
3 microliters of reagents (buffer in columns 3 and 4 as negative control and 1nM USP1/UAF1 complex in columns 1, 2, and 5-48) are dispensed into Greiner black solid bottom 1536-well assay plates. […] The plates are immediately centrifuged at 1000 rpm for 15 seconds, and subsequently transferred to a ViewLux high-throughput CCD imager (PerkinElmer) wherein kinetic measurements of fluorescence are acquired using 480 nm excitation/540 nm emission filter set (6 reads every 60 seconds, see Table 1). […]

Ubiquitin carboxyl-terminal hydrolase 1 (Homo sapiens), sequence (O94782 whole entry, looked up): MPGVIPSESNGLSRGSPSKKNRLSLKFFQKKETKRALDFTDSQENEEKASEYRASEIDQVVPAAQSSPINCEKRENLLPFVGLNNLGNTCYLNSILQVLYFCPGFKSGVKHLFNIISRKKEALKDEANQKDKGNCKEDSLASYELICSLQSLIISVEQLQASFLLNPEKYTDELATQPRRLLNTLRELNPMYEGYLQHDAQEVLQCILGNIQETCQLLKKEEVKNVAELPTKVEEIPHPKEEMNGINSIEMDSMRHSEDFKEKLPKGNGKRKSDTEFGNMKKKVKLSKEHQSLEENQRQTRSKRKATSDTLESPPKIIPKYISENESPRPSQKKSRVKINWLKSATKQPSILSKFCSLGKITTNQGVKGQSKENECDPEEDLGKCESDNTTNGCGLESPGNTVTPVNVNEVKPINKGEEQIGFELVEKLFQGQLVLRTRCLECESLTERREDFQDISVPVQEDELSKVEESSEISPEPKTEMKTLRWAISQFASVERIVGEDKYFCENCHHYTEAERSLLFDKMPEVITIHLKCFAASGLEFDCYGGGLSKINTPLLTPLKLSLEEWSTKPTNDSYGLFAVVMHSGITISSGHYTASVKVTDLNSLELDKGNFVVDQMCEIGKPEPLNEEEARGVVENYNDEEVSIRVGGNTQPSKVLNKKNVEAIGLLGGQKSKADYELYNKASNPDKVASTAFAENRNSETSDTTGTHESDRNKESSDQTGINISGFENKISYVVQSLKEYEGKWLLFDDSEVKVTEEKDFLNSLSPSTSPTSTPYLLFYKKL

Turning to `CC(=O)c1c(O)c(C)c(O)c(Cc2c(O)c3c(c(C(=O)/C=C/c4ccccc4)c2O)OC(C)(C)C=C3)c1O`, the Potency was 41.8 µM (active).
